We go through one sequence from paper PMC7862700, “An all-to-all approach to the identification of sequence-specific readers for epigenetic DNA modifications on cytosine”.

Common to all, as to assay: DAPPL (digital affinity profiling via proximity ligation, sequencing); 10 mM Tris-HCl pH 7.5, 50 mM NaCl, 1 mM DTT, 4% glycerol, room temperature, 30 min; GST-TFs on glutathione beads, 16-mer random dsDNA library, 0.1% formaldehyde crosslink after washing; high values mean tight binding
One assay deals with T1, FEV (Homo sapiens, UniProt Q99581 1-238).
T1 sequence: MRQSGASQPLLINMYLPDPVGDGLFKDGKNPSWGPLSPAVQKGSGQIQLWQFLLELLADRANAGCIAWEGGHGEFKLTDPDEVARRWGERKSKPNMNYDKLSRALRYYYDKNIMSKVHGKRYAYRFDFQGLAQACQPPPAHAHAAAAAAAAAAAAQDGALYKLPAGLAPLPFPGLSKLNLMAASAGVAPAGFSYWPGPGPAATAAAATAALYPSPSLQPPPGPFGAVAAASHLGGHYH
The settings on record: protein: recombinant; tags: N-terminal GST; dsDNA, one strand shown. In short, it runs like this:
(§1)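 Human transcription factors fused to GST were expressed in yeast, captured on glutathione beads, given DNA barcodes and pooled with a GST-only negative control. Pools were incubated with 200 nmole of a 16-mer random double-stranded DNA library in Tris/NaCl/DTT/glycerol buffer at room temperature for 30 min. They were then washed, crosslinked with 0.1% formaldehyde, proximity-ligated (BsaI/T4 ligase, 1 h, 37 °C), PCR-amplified and sequenced on an Illumina NextSeq500. Binding signal is each 6-mer's read frequency for a factor divided by its frequency for the GST control.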

A further assay addresses ETV5 (Homo sapiens, UniProt P41161 1-510). The settings on record: protein: recombinant; tags: N-terminal GST; dsDNA, one strand shown. In short, it runs like this: as §1
A further assay has as its target HSF1 (Homo sapiens, UniProt Q00613 1-529). The settings on record: protein: recombinant; tags: N-terminal GST; chain copies: 3; dsDNA, one strand shown. Summed up:
as §1

The target of a further assay is T2, SPIC (Homo sapiens, UniProt Q8N5J4 1-248).
T2 sequence: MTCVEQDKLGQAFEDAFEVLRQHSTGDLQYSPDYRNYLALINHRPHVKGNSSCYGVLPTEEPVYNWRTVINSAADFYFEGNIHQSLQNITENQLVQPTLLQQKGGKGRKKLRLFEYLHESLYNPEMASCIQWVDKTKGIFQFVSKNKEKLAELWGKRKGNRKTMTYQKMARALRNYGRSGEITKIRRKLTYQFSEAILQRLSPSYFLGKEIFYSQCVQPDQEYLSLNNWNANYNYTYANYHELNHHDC
The settings on record: protein: recombinant; tags: N-terminal GST; dsDNA, one strand shown. In short, it runs like this:
as §1

In a further assay the target is ELF4 (Homo sapiens, UniProt Q99607 1-663). The conditions noted are these: protein: recombinant; tags: N-terminal GST; dsDNA, one strand shown. In short, it runs like this: as §1
Chain of ELF4 (Q99607 whole entry): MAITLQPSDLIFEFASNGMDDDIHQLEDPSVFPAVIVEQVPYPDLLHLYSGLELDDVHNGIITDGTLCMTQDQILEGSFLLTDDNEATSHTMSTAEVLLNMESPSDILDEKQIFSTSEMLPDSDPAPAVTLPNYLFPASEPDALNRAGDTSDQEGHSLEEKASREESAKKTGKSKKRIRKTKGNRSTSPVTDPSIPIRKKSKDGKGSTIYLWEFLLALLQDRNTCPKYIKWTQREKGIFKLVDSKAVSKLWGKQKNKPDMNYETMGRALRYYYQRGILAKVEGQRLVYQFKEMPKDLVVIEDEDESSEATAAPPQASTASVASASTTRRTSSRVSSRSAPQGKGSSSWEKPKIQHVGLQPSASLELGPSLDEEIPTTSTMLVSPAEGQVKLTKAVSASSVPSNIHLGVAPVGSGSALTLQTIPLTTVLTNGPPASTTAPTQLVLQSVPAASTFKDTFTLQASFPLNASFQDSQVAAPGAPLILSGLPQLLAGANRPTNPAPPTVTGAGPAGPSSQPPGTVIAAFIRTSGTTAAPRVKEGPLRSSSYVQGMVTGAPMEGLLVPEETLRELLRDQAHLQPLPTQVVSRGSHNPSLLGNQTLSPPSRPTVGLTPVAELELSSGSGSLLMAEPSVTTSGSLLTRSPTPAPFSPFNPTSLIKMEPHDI
The target of the next assay is T3, ELK4 (Homo sapiens, UniProt P28324-2 1-405).
T3 sequence: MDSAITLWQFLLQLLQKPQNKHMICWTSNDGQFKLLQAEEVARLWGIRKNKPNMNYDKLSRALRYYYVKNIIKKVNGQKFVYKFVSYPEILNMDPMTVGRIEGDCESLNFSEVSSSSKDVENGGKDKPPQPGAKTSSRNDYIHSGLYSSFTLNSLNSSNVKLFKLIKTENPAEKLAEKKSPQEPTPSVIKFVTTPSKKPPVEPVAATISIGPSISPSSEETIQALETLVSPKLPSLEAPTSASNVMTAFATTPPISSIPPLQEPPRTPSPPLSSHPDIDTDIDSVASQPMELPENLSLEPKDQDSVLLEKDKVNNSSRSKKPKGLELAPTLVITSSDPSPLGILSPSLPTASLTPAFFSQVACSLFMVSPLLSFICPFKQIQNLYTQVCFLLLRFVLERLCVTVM
The settings on record: protein: recombinant; tags: N-terminal GST; dsDNA, one strand shown. Summed up: as §1

In the next assay the target is T4, ETV2 (Homo sapiens, UniProt O00321 1-342).
T4 sequence: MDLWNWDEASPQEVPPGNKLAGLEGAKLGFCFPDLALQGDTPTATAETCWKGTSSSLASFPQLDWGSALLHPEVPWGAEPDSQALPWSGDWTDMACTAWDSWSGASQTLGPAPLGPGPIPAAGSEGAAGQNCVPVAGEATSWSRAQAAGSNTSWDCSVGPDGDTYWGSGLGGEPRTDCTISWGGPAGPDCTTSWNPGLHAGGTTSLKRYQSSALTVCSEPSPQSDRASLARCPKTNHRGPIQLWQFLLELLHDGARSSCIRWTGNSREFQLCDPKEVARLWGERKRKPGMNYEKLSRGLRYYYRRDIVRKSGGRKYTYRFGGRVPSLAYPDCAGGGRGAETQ
The conditions noted are these: protein: recombinant; tags: N-terminal GST; dsDNA, one strand shown. In short, it runs like this:
as §1

For a further assay, the target named is T5, ELF3 (Homo sapiens, UniProt P78545 1-371).
T5 sequence: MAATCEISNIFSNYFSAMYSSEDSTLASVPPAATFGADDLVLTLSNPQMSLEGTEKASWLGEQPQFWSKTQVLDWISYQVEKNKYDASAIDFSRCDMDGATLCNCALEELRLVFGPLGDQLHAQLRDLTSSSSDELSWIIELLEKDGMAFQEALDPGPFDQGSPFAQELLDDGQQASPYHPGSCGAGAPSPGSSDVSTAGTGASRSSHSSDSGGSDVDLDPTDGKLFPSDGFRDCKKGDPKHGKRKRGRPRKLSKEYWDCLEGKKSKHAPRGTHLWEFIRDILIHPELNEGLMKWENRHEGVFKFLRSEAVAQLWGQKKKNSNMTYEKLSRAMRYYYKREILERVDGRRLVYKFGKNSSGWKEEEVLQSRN
The settings on record: protein: recombinant; tags: N-terminal GST; dsDNA, one strand shown. In short, it runs like this:
as §1

The target of the next assay is CRX (Homo sapiens, UniProt O43186 1-299). The settings on record: protein: recombinant; tags: N-terminal GST; dsDNA, one strand shown. In short, it runs like this: as §1
Chain of CRX (O43186 whole entry): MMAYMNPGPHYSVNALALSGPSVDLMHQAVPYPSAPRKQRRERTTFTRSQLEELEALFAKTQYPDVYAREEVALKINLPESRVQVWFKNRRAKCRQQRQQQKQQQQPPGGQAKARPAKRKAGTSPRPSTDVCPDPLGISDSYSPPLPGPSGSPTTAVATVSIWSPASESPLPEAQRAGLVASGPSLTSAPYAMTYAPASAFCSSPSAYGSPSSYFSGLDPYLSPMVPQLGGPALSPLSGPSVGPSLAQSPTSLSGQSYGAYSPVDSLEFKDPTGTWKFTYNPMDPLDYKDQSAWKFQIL
The next assay concerns the target ETV1 (Homo sapiens, UniProt P50549 1-477). The conditions noted are these: protein: recombinant; tags: N-terminal GST; dsDNA, one strand shown. In short, it runs like this: as §1
The next assay concerns the target T6, ERF (Homo sapiens, UniProt P50548 1-548).
T6 sequence: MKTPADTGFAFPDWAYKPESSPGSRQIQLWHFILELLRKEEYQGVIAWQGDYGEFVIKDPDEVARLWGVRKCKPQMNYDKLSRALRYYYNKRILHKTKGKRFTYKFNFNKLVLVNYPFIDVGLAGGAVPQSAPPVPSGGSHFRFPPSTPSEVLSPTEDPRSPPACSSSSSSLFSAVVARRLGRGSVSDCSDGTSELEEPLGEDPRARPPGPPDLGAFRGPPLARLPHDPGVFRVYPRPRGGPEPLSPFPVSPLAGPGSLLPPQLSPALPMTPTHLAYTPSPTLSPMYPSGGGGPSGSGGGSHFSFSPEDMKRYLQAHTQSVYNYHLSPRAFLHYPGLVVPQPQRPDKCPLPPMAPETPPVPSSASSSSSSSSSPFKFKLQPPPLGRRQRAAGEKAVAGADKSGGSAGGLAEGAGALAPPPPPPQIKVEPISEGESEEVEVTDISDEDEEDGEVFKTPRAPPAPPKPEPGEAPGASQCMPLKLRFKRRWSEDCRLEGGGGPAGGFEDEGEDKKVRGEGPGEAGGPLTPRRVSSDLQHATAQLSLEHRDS
The conditions noted are these: protein: recombinant; tags: N-terminal GST; dsDNA, one strand shown. Summed up:
as §1

Another assay deals with T7, ETV3L (Homo sapiens, UniProt Q6ZN32 1-361).
T7 sequence: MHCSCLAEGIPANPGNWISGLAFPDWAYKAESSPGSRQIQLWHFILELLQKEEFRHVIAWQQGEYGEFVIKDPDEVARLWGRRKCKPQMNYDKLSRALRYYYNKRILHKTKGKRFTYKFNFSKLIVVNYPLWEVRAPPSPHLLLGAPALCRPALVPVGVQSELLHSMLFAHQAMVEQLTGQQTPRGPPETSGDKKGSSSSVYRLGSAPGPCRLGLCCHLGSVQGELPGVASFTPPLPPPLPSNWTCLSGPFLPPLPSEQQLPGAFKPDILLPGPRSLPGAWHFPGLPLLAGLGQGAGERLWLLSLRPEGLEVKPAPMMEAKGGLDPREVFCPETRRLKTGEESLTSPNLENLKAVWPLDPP
The conditions noted are these: protein: recombinant; tags: N-terminal GST; dsDNA, one strand shown. In short, it runs like this:
as §1

The target in a further assay is T8, ETS2 (Homo sapiens, UniProt P15036 1-469).
T8 sequence: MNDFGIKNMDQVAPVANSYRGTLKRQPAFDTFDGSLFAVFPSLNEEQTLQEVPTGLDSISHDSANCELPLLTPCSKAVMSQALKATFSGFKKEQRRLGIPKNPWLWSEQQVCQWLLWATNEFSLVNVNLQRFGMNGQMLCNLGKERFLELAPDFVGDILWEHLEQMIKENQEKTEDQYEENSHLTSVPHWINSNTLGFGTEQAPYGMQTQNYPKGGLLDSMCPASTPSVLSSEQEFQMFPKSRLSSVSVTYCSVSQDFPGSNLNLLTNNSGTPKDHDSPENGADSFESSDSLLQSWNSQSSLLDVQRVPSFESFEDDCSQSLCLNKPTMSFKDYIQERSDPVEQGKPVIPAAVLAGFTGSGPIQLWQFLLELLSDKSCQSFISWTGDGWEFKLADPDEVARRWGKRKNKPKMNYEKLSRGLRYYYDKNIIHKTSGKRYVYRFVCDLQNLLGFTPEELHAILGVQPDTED
The conditions noted are these: protein: recombinant; tags: N-terminal GST; dsDNA, one strand shown. In short, it runs like this: as §1

In a further assay the target is T9, SPDEF (Homo sapiens, UniProt O95238 1-335).
T9 sequence: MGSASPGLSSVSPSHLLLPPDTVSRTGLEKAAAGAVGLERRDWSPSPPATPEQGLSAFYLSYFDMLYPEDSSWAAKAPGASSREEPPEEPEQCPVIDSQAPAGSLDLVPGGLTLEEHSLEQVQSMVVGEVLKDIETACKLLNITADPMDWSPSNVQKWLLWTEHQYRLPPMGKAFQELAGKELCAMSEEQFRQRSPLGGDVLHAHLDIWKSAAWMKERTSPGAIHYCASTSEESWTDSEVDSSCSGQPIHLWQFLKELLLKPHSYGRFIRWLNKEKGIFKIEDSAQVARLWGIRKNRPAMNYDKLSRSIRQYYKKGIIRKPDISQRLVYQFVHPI
The settings on record: protein: recombinant; tags: N-terminal GST; dsDNA, one strand shown. In short, it runs like this:
as §1

The target in the next assay is T10, ETV7 (Homo sapiens, UniProt Q9Y603 1-341).
T10 sequence: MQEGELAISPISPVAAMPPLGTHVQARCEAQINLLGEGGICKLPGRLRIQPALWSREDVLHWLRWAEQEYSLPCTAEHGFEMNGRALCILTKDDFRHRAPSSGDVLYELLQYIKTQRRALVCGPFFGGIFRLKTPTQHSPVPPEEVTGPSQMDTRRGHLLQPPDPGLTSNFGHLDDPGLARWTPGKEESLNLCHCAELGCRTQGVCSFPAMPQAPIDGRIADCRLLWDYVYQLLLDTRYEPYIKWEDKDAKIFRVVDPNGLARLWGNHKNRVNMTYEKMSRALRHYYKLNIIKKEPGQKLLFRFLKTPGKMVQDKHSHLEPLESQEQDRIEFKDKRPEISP
The conditions noted are these: protein: recombinant; tags: N-terminal GST; dsDNA, one strand shown. Summed up: as §1

For another assay, the target named is T11, ELF5 (Homo sapiens, UniProt Q9UKW6-2 1-255).
T11 sequence: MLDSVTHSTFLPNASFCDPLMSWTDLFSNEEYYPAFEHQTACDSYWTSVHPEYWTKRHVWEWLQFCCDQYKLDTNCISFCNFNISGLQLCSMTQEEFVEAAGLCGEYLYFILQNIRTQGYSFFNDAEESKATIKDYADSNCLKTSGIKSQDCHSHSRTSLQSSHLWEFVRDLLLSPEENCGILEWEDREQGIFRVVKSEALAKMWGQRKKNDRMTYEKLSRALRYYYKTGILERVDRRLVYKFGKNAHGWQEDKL
The settings on record: protein: recombinant; tags: N-terminal GST; dsDNA, one strand shown. In short, it runs like this: as §1

In another assay the target is T12, ETV3 (Homo sapiens, UniProt P41162-2 1-143).
T12 sequence: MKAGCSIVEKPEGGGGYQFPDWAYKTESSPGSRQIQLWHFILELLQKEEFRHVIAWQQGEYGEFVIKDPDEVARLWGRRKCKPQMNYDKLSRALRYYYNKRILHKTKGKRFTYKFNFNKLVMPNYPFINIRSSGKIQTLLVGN
The settings on record: protein: recombinant; tags: N-terminal GST; dsDNA, one strand shown. In short, it runs like this: as §1

In a further assay the target is ETV6 (Homo sapiens, UniProt P41212 1-452). The settings on record: protein: recombinant; tags: N-terminal GST; dsDNA, one strand shown. In short, it runs like this:
as §1

Chain of ETV6 (P41212 whole entry): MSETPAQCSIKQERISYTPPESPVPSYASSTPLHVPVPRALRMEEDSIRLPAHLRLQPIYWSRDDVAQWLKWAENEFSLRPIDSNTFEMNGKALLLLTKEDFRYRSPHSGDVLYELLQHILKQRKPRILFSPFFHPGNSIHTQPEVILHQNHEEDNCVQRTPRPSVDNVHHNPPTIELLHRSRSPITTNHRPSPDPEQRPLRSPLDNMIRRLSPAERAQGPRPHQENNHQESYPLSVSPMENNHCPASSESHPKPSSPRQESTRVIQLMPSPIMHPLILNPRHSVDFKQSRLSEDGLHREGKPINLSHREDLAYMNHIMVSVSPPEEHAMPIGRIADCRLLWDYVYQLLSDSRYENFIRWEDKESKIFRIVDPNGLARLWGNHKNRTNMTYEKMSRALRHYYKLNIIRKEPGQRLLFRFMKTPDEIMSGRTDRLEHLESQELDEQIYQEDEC
Chain of ETV1 (P50549 whole entry): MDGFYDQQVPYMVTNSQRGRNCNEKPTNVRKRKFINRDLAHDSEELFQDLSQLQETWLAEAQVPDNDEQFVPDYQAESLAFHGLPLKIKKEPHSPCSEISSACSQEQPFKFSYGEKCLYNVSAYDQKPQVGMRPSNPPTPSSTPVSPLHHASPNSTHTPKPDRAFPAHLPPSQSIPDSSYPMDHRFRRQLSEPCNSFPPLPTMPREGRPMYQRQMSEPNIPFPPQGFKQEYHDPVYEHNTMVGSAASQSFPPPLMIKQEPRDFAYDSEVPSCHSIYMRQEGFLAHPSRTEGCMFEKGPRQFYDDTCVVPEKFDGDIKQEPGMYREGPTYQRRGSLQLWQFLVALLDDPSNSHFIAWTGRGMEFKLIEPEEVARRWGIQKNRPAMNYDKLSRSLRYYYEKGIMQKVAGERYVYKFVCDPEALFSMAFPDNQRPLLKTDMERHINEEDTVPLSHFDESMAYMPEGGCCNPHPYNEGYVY
Chain of HSF1 (Q00613 whole entry): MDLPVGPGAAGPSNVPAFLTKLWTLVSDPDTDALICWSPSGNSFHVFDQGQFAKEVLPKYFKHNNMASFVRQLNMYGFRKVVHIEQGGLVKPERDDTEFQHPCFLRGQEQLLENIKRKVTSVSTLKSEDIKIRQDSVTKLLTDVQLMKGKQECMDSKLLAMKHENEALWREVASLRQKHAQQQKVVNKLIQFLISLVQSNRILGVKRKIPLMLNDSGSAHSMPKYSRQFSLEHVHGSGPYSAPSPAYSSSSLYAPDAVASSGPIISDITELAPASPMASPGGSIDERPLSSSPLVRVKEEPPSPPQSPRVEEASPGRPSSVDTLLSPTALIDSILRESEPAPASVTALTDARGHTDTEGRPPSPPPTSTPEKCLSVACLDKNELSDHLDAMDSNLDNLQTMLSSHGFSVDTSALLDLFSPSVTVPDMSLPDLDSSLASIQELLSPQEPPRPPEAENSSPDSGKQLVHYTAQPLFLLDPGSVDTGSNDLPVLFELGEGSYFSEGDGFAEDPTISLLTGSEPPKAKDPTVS
Chain of ETV5 (P41161 whole entry): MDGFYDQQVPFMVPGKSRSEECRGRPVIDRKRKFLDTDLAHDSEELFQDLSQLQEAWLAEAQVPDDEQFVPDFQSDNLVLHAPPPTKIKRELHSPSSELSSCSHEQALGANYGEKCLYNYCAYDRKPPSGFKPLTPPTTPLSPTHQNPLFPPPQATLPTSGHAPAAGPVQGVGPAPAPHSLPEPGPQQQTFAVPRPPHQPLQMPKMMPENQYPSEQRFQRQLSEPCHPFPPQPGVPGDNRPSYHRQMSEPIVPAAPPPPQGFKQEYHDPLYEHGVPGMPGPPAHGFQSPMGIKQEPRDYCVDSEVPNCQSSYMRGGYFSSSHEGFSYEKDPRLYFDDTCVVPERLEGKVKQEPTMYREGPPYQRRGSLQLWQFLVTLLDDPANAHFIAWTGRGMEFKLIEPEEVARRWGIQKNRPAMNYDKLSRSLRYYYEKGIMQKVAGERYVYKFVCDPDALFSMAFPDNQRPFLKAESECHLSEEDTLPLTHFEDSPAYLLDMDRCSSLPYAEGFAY

Regarding AACTGC, the binding signal was 1.42 fold enrichment (6-mer frequency, TF over GST control) with FEV; 1.38 fold enrichment (6-mer frequency, TF over GST control) with ETV5; 1.07 fold enrichment (6-mer frequency, TF over GST control) in the assay with HSF1; 1.49 fold enrichment (6-mer frequency, TF over GST control) with SPIC; 1.31 fold enrichment (6-mer frequency, TF over GST control) with ELF4; 1.33 fold enrichment (6-mer frequency, TF over GST control) with ELK4. Moreover, the binding signal in the assay with ETV2 was 1.19 fold enrichment (6-mer frequency, TF over GST control); with ELF3 it was 1.32 fold enrichment (6-mer frequency, TF over GST control); in the assay with CRX, 1.05 fold enrichment (6-mer frequency, TF over GST control); in the assay with ETV1, 1.36 fold enrichment (6-mer frequency, TF over GST control); with ERF, 1.22 fold enrichment (6-mer frequency, TF over GST control); with ETV3L, 1.37 fold enrichment (6-mer frequency, TF over GST control). In addition, the binding signal was 1.3 fold enrichment (6-mer frequency, TF over GST control) in the assay with ETS2; 1.28 fold enrichment (6-mer frequency, TF over GST control) in the assay with SPDEF; 1.3 fold enrichment (6-mer frequency, TF over GST control) with ETV7; 1.36 fold enrichment (6-mer frequency, TF over GST control) with ELF5; 1.39 fold enrichment (6-mer frequency, TF over GST control) in the assay with ETV3; 1.3 fold enrichment (6-mer frequency, TF over GST control) in the assay with ETV6.
